Several values for one entry are separate records, joined by “and”; a condition that tells them apart may be missing. Identical values can stand only once. Inconclusive results are not listed. More than one record can exist for a structure, and the calls need not agree. Activity calls are given as the source filed them. Calls come from the whole dose curve; as a rule, active = well fitted curve in the direction sought with a large enough effect; inconclusive = small, poorly fitted or top-dose-only effect, or another doubt; inactive = no such curve, though single readings can be large; an effect the other way counts as inactive or inconclusive. Peptide text beside a SMILES is read from it.
Assays:
[1] = tested on: CRL-7250; assay: Cytotoxic Profiling of Annotated Libraries Using Quantitative High-Throughput Screening (AID 1296008); settings: Five cell lines viability, CellTiter-Glo ATP luminescence, 48-72 h; max response: stronger effect = lower value; note: nearly all actives have a fitted effect of over 60% in size; note: potency is the fitted concentration of half-maximal effect; for max response: % is set by controls: 0 for no effect and ±100 for the full control effect
Method in brief: (§1)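 Compounds were pin-transferred onto cells and incubated 48 or 72 hr at 37 degree Celsius, 95% humidity. CellTiter-Glo was added, plates sat 10 min at room temperature, then ATP-coupled luminescence was imaged as the viability read-out.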

[2] = tested on: HEK293; assay: as above; settings: Five cell lines viability, CellTiter-Glo ATP luminescence, 48-72 h; max response: stronger effect = lower value
Method in brief: as §1

[3] = tested on: HaCat; assay: as above; settings: Five cell lines viability, CellTiter-Glo ATP luminescence, 48-72 h; max response: stronger effect = lower value
Method in brief: as §1

[4] = tested on: NIH3T3; assay: as above; settings: Five cell lines viability, CellTiter-Glo ATP luminescence, 48-72 h; max response: stronger effect = lower value
Method in brief: as §1

[5] = tested on: HACAT; assay: qHTS assay to identify novel small-molecules to repurpose for Merkel cell carcinoma treatment (AID 1296009); settings: MCC and control cell lines, CellTiter-Glo viability, 72 h; at 44.8 µM (top of the series) unless noted; note: nearly all actives have a fitted effect of over 60% in size; note: potency is the fitted concentration of half-maximal effect; for activity change, negative = cytotoxicity: % is set by controls: 0 for no effect and ±100 for the full control effect
Method in brief: (§2)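 Viability readout: ATP luminescence (CellTiter-Glo) after 72 hr drug exposure at 37 degree celsius. Dose-response format was 8 points for NPC and 11 points for MIPE; data normalized to in-plate controls.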

[6] = tested on: HEK293T; assay: as above; settings: MCC and control cell lines, CellTiter-Glo viability, 72 h; at 44.8 µM (top of the series) unless noted
Method in brief: as §2

[7] = tested on: MCC-13; assay: as above; settings: MCC and control cell lines, CellTiter-Glo viability, 72 h; series mostly up to 46 µM
Method in brief: as §2

[8] = tested on: MCC-26; assay: as above; settings: MCC and control cell lines, CellTiter-Glo viability, 72 h; series mostly up to 46 µM
Method in brief: as §2

[9] = tested on: MKL-1; assay: as above; settings: MCC and control cell lines, CellTiter-Glo viability, 72 h; series mostly up to 46 µM
Method in brief: as §2

[10] = tested on: MKL-2; assay: as above; settings: MCC and control cell lines, CellTiter-Glo viability, 72 h; series mostly up to 46 µM
Method in brief: as §2

[11] = tested on: NIH3T3; assay: as above; settings: MCC and control cell lines, CellTiter-Glo viability, 72 h; at 44.8 µM (top of the series) unless noted
Method in brief: as §2

[12] = tested on: UISO; assay: as above; settings: MCC and control cell lines, CellTiter-Glo viability, 72 h; series mostly up to 46 µM
Method in brief: as §2

[13] = tested on: WaGa; assay: as above; settings: MCC and control cell lines, CellTiter-Glo viability, 72 h; series mostly up to 46 µM
Method in brief: as §2

[14] = tested on: C33A; assay: Primary qHTS to identify gynecologic anti-cancer compounds using libraries of approved drugs and bioactive compounds (AID 1345084); settings: Gynecologic cancer cell panel viability, ATPlite luminescence, 48 h; series mostly up to 57.5 µM; note: % is set by controls: 0 for no effect and ±100 for the full control effect; nearly all actives have a fitted effect of over 55% in size
Method in brief: (§3)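 ATP-based viability (ATPlite), 1,000 cells/well, 16 h pre-incubation, 48 h compound at 37 C, 5% CO2, 15 min RT before read.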

[15] = tested on: CAOV3; assay: as above; settings: Gynecologic cancer cell panel viability, ATPlite luminescence, 48 h; series mostly up to 57.5 µM
Method in brief: as §3

[16] = tested on: TAB109; assay: qHTS profiling for inhibitors of Plasmodium falciparum proliferation (AID 504749); note: nearly all actives have a fitted effect of over 60% in size; note: potency is the fitted concentration of half-maximal effect; settings: P. falciparum in erythrocytes, SYBR Green DNA, 72 h; series mostly up to 28.7 µM
Method in brief: (§4)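 Quantitative HTS: compounds pinned into medium, infected erythrocytes added (0.3% parasitemia, 2.5% hematocrit), 72 h culture at 37 C under 5% CO2. Saponin/Triton lysis with SYBR Green I, overnight RT, then fluorescence read.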

[17] = tested on: TAB113; assay: as above; settings: P. falciparum in erythrocytes, SYBR Green DNA, 72 h; series mostly up to 28.7 µM
Method in brief: as §4

[18] = tested on: TAB165; assay: as above; settings: P. falciparum in erythrocytes, SYBR Green DNA, 72 h; series mostly up to 28.7 µM
Method in brief: as §4

[19] = tested on: W2; assay: as above; settings: P. falciparum in erythrocytes, SYBR Green DNA, 72 h; series mostly up to 28.7 µM
Method in brief: as §4

[20] = tested on: KB-3-1; assay: Cytotoxic Profiling of Annotated Libraries Using Quantitative High-Throughput Screening (AID 1296008); settings: Five cell lines viability, CellTiter-Glo ATP luminescence, 48-72 h; max response: stronger effect = lower value; note: nearly all actives have a fitted effect of over 60% in size; note: potency is the fitted concentration of half-maximal effect; for max response: % is set by controls: 0 for no effect and ±100 for the full control effect
Method in brief: as §1

CC(=O)Nc1ccc(O)cc1
inactive: max response [1] -5.95% | outcome [1] | max response [2] 1.48% | outcome [2] | max response [3] -8.57% | outcome [3] | max response [4] -5.84% | outcome [4] | outcome [5] | outcome [6] | Potency [7] | Potency [8] | Potency [9] | Potency [10] | outcome [11] | Potency [12] | Potency [13] | Potency [14] | Potency [15]

COC1=C(OC)C(=O)C(CCCCCCCCCCO)=C(C)C1=O
active: Potency [2] 23.7 µM | Potency [9] 15 µM
inactive: Potency [16] | max response [1] -2.47% | outcome [1] | max response [3] -8.33% | outcome [3] | max response [4] 4.9% | outcome [4] | outcome [5] | Potency [7] | Potency [8] | outcome [11] | Potency [15]

COc1ccc2cc([C@H](C)C(=O)O)ccc2c1
inactive: Potency [16] | Potency [17] | Potency [18] | max response [1] -17% and 0.0913% and -30.7% | max response [2] 0.939% | outcome [2] | max response [3] -13.6% | outcome [3] | max response [4] 2.8% and -7.1% | outcome [4] | outcome [5] | outcome [6] | Potency [7] | Potency [8] | Potency [9] | Potency [10] | outcome [11] | Potency [12] | Potency [13] | Potency [14] | Potency [15]

Clc1ccc(C(Cn2ccnc2)OCc2ccsc2Cl)c(Cl)c1 (configuration not stated)
active: Potency [16] 5.01 µM | Potency [17] 4.47 µM | Potency [18] 1 µM | Potency [19] 1.69 µM | Potency [12] 21.1 µM
inactive: max response [1] 1.94% | outcome [1] | max response [3] -18.6% and -23.1% | max response [20] -26.3% and -17.4% | Potency [7] | Potency [8] | Potency [9] | Potency [10] | Potency [13] | Potency [14] | Potency [15]

Clc1ccc(C(Cn2ccnc2)OCc2ccc(Sc3ccccc3)cc2)c(Cl)c1 (configuration not stated)
inactive: max response [1] -3.19% | outcome [1] | outcome [2] | outcome [3] | max response [20] -18.4% | max response [4] -3.29% | outcome [4] | outcome [5] | outcome [6] | Potency [7] | Potency [8] | Potency [9] | Potency [10] | outcome [11] | Potency [12] | Potency [13] | Potency [14]
active: Potency [2] 26.4 µM

CN(C)c1ccc(O)c2c1C[C@H]1C[C@H]3[C@H](N(C)C)C(=O)C(C(N)=O)=C(O)[C@@]3(O)C(=O)C1=C2O
inactive: max response [1] -30% | outcome [1] | max response [2] -11.2% | outcome [3] | max response [20] 5.11% and -5.52% and -6.53% | max response [4] -2.91% | outcome [4] | outcome [5] | Potency [7] | Potency [8] | Potency [9] | Potency [10] | outcome [11] | Potency [12] | Potency [14]
inactive and 18.8 µM (active): Potency [13]

COC(=O)[C@H](Cc1ccccc1)NC(=O)[C@@H](N)CC(=O)O (H-Asp-Phe-OMe)
inactive: Potency [16] | Potency [17] | Potency [18] | Potency [19] | max response [1] 3.9% | outcome [1] | max response [2] -5.62% and -7.54% | max response [3] 0.0507% and -16.9% | max response [20] 0.426% and 2.8% and -6.99% | max response [4] -5.4% and -2.3% | Potency [7] | Potency [8] | Potency [9] | Potency [10] | Potency [12] | Potency [13] | Potency [14] | Potency [15]

CC(C)[C@H](N)C(=O)OCCOCn1cnc2c(=O)[nH]c(N)nc21
inactive: Potency [16] | Potency [17] | Potency [18] | Potency [19] | max response [1] -3.66% and 1.07% | max response [2] 4.44% | outcome [2] | outcome [3] | max response [20] 10.2% | outcome [20] | outcome [4] | outcome [5] | outcome [6] | Potency [7] | Potency [8] | Potency [9] | Potency [10] | outcome [11] | Potency [12] | Potency [13] | Potency [14]

CCN(CCO)CCCC(C)Nc1ccnc2cc(Cl)ccc12 (configuration not stated)
inactive: Potency [16] | Potency [17] | Potency [18] | Potency [19] | max response [1] -6.76% and 0.809% | outcome [1] | max response [2] 2.34% | outcome [2] | max response [3] -3.55% and -14.9% | outcome [3] | max response [20] -5.86% and 9.19% and -2.52% | max response [4] -2.56% | outcome [4] | outcome [5] inactive [at 4.96 µM] | outcome [6] inactive [at 4.96 µM] | Potency [7] | Potency [8] | activity change, negative = cytotoxicity [9] 15.4% [at 4.84 µM] | Potency [10] | outcome [11] inactive [at 4.96 µM] | Potency [12] | activity change, negative = cytotoxicity [13] 15.3% [at 4.84 µM] | activity change, negative = cytotoxicity [14] 4.86% [at 6.55 µM] and 0.75% [at 6.55 µM]
active: Potency [9] 3.72 µM | Potency [13] 2.35 µM

COc1cc2nc(N3CCN(C(=O)C4CCCO4)CC3)nc(N)c2cc1OC (configuration not stated)
inactive: max response [1] -10.4% | outcome [1] | max response [2] -14.3% and 0.884% | max response [3] 3.43% and -0.464% | max response [20] -10.1% and 5.78% | max response [4] -4.15% and -2.16% | Potency [7] | Potency [8] | Potency [9] | Potency [10] | Potency [12] | Potency [13] | Potency [14] | Potency [15]

— PubChem BioAssay (NCATS)
